This is a sample that favours compounds with a hit; in the whole collection about 11% have one here.
JMJD2A Tudor inh: blocks the human JMJD2A Tudor domain. Potency, µM (top dose mostly 114 µM), without a hit: at the top dose activity change, negative = inhibition, most hits filed as inhibitors. O75164. 390,000 compounds, 4.4% hits. AlphaScreen JMJD2A-Tudor / H3K4me3 peptide binding; further: on the % scale 0 is the no-effect control and ±100 the full control effect; nearly all actives have a fitted effect of over 50% in size
HP1b binding inh: inhibitors of HP1-beta chromodomain binding to methylated histone tails; Potency, µM (doses to about 114 µM), for inactives: at the top dose activity change, negative = inhibition, actives largely listed as inhibitors; AID 540317; AlphaScreen HP1-beta / biotin-H3K9me3 peptide binding; 390,000 compounds, 0.56% hits; further: nearly all actives have a fitted effect of over 70% in size
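HP1-beta protein (50 nM final) preincubated 30 min at room temperature with biotinylated H3(1-18)K9me3 peptide (50 nM) in PBS pH 7.4, 0.01% Tween-20, then compound added for 30 min. AlphaScreen streptavidin donor/nickel chelate acceptor beads (10 ug/mL final), 30 min dark, luminescence read.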
L3MBTL1 inh: inhibitors of human L3MBTL1; 230,000 compounds, 0.66% hits; Q9Y468; Potency, µM (doses to about 57.1 µM), for inactives: at the top dose activity, negative = inhibition, most hits filed as inhibitors; AID 485360; AlphaScreen L3MBTL1–H3K9me1 peptide binding; further: on the % scale 0 is the no-effect control and ±100 the full control effect; nearly all actives have a fitted effect of over 60% in size
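Displacement of a biotinylated histone H3(1-15) peptide monomethylated at Lys9 (75 nM) from L3MBTL1 (50 nM) was measured by AlphaScreen after a 30 min room-temperature compound incubation; cefsulodin titration served as intraplate control.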
BAZ2B inh: blocks human BAZ2B. Potency, µM (highest dose often 114 µM), for the others: top-dose activity change, negative = inhibition, usual class: inhibitors. 360,000 compounds, 4.4% hits. AID 504333. AlphaScreen BAZ2B-H3K14Ac peptide displacement; further: on the % scale 0 is the no-effect control and ±100 the full control effect; nearly all actives have a fitted effect of over 60% in size
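BAZ2B 50 nM plus b-H3(5-23)K14Ac 50 nM, PBS pH 7.4/0.01% Tween-20, 30 min RT; compound added (max 110 uM), 30 min RT; streptavidin donor/Ni-chelate acceptor beads 10 ug/mL final, 20 min dark; AlphaScreen read.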
G9a block: blocks human histone lysine methyltransferase G9a; G9a H3K9 monomethylation, AlphaScreen, 2 h; Potency, µM (titrated, usually from 102 µM), for the others: top-dose activity, negative = inhibition, actives largely listed as inhibitors; 350,000 compounds, 8.8% hits; further: on the % scale 0 is the no-effect control and ±100 the full control effect; nearly all actives have a fitted effect of over 75% in size
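Compounds were preincubated with 20 nM G9a for 15 min, after which biotinylated H3K9 peptide (500 nM) and SAM (20 uM) started a 2 h room-temperature reaction. Monomethylated product was quantified by antibody-based AlphaScreen chemiluminescence.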
Active calls of the source: *; u = inconclusive; x = not tested or not shown; [ ] = dose if it differs, or a comment. The call rests on the fitted dose curve; in most records, active means well fitted inhibition curve with a large enough effect; inconclusive means small, poorly fitted or top-dose-only effect; inactive means no such curve, though single readings can be large or run the other way. Potency means the concentration at half of the fitted maximal effect.

SMILES	JMJD2A Tudor inh	HP1b binding inh	L3MBTL1 inh	BAZ2B inh	G9a block
Cc1cc(NS(=O)(=O)c2ccc(Nc3nc(-c4sc(N)nc4C)cs3)cc2)no1	56µM*	u	u	u	-10%[12.7 µM]
O=C(Nc1ccccn1)c1ccco1	-8%	43%	1%	-1%	18%
CNCCCC1Sc2ccccc2Oc2ccccc21 (stereo unspecified)	8.9µM*	-34%	-25%	u	7.9µM*
CC(C)(C)C1CCc2c(C(=O)NNC(=O)CCCC(=O)O)csc2C1 (stereo unspecified)	-12%	23%	-4%	1%	7%
COc1ccccc1N1CCN(C(=O)c2nc(-c3ccc(C)cc3)n3c2CCCCC3)CC1	-30%	-1%	x	-19%	u
CC(=O)OCCCNc1cc(SCc2ccco2)c2nonc2c1[N+](=O)[O-]	50µM*	u	u	u	u
COC(=O)c1sc(S(=O)(=O)NC(C)C(=O)O)c(C(=O)OC)c1C (stereo unspecified)	-1%[57.1 µM]	34%	12%	-16%	u
CCOc1cc(/C=C2\C(=N)N3N=C(S(=O)(=O)CC)SC3=NC2=O)ccc1OC(=O)c1ccco1	-5%	28%	x	u	45µM*
COc1ccc(C(=O)NC(=S)N2CC(C)OC(C)C2)cc1OC (stereo unspecified)	-11%	41%	2%	u	x
COCCn1nnnc1C(C(C)C)N1CCOCC1 (stereo unspecified)	-23%	18%	5%	-3%	79µM*
COc1ccc(NC(=O)COC(=O)c2ccccc2SCC(=O)N2CCCC2)cc1	4%	29%	10%	4%	40µM*
COc1ccc(C(=O)COC(=O)[C@H](C)Nc2ccc(C(F)(F)F)cc2[N+](=O)[O-])c(OC)c1	-32%	-24%	-22%	50µM*	u
COc1ccc(-n2c(=O)c3c(c4cc(OC)ccc4n3C)n(Cc3cccc(OC)c3)c2=O)cc1	20%	54%	x	-2%	2%[59 µM]
CCOc1ccc2nc(SCC)[nH]c2c1	-18%[57.1 µM]	72%	1%	89µM*	-23%[59 µM]
COc1ccc(C2C(=O)N(C3CCCCCC3)CC(=O)N2Cc2ccc(C)cc2)cc1OC (stereo unspecified)	-22%	u	x	-16%	-4%[59 µM]
Cc1cc(Nc2ccccc2)c2c([N+](=O)[O-])ccc(C)c2n1	50µM*	u	16µM*	28µM*	11µM*
Cc1ccc(S(=O)(=O)NC(C)(C)CN2CCC(Cc3ccccc3)CC2)cc1	40µM*	-7%	3%	56µM*	7.9µM*
COc1cccc(CNC(=O)Cn2c(=O)cc(C(F)(F)F)c3c(C)nn(C)c32)c1OC	0%	31%	x	0%	3%[59 µM]
O=C(CNC(=O)c1nc[nH]c1C(=O)N1CCNCC1)OCc1ccccc1	50µM*	27%	7%	50µM*	-38%[12.7 µM]
Cc1ccc(Nc2nc(-c3sc(NC(=O)c4ccco4)nc3C)cs2)cc1	u	-16%	-11%	u	u
CCN(CC)CC(=O)Nc1cccc2c1C(=O)c1ccccc1C2=O	-20%	-3%	x	-27%	u
NC(=O)c1c(NC(=O)CSc2nnc(-c3ccco3)n2-c2ccccc2)sc2c1CCC2	u	u	10µM*	50µM*	u
O=C1c2ccccc2C(=O)N1Cc1ccc2c(c1)OCO2	28%	33%	x	17%	-5%[12.7 µM]
CCOc1cc(/C=C2/C(=N)N3N=C(CC)SC3=NC2=O)ccc1OC(=O)c1ccco1	-33%	-3%	x	-17%	x
O=C(CN1CCN(S(=O)(=O)c2cc(Cl)ccc2Cl)CC1)Nc1ccc2c(c1)OCCO2	-18%	20%	-9%	-6%	20µM*
SMILES	JMJD2A Tudor inh	HP1b binding inh	L3MBTL1 inh	BAZ2B inh	G9a block
CCOc1cc2[nH]c(=S)n(Cc3ccc(C(=O)NCCN(CC)CC)cc3)c(=O)c2cc1OCC	u	15%	x	-20%	35µM*
CCc1ccc(C2NC(c3ccc(CC)cc3)C([N+](=O)[O-])C(C)(C)C2[N+](=O)[O-])cc1 (stereo unspecified)	-22%	15%	-11%	1%	-9%[59 µM]
Cc1nc(-c2ccc([S+](=O)([O-])N3CCN([S+](=O)([O-])c4c(F)cccc4F)CC3)s2)cs1	-10%	x	x	x	x
Cc1oc2c(C)c3oc(=O)c(CCC(=O)N4CCCCC4)c(C)c3cc2c1C	-14%	31%	x	-3%	-2%[59 µM]
Cc1ccc(-c2nc3c4ccccc4n(CC(=O)N4CCN(c5ccccc5F)CC4)c(=O)n3n2)cc1	-12%	10%	x	-1%	6%[59 µM]
COc1ccc(N2CCN(C(=O)c3nn(-c4ccc(C)cc4)c(=O)n(C)c3=O)CC2)cc1	-35%	-20%[57 µM]	x	-31%	-35%[59 µM]
C/C(=C/c1oc2ccc(O)cc2c1[N+](=O)[O-])N(C)C	2%[57.1 µM]	2%	x	u	79µM*
O=[N+]([O-])c1c(NCCO)cc(N2CCN(Cc3ccc4c(c3)OCO4)CC2)c2nonc12	-22%	23%	-12%	-14%	u
COC(=O)c1oc2c(c1C)C(=O)CCC2	-17%	13%	-3%	-10%	21%[59 µM]
O=C(O)CSc1ncnc2nc[nH]c12	-18%	34%	x	-2%	-29%[59 µM]
COc1ccc(C)c2sc(N(Cc3cccnc3)C(=O)c3cccs3)nc12	-16%	16%	x	-6%	7%[59 µM]
COc1cc([N+](=O)[O-])ccc1-c1ccc(C(=O)Nc2ccc(NC(C)=O)cc2)o1	-9%	25%	-12%	-8%	8.9µM*
Cc1oc(-c2ccc3c(c2)OCCO3)cc1C(=O)NC(Cc1ccccc1)C(=O)O (stereo unspecified)	-15%	20%	-10%	u	35µM*
COc1ccc(CNS(=O)(=O)c2cc(CN3C(=O)c4cccnc4C3=O)ccc2OC)cc1	-12%	22%	x	u	x
Cc1noc(C)c1-c1cncnc1NCc1cccnc1	x	x	x	x	-49%[0.501 µM]
CC1(C)Cc2c(c(N3CCOCC3)nc3sc(C(=O)Nc4ccccc4)c(N)c23)CO1	-14%	46%	x	-16%	28µM*
Cc1ccc(CNC(=O)c2sc3nc(C)cc(C)c3c2-n2cccc2)cc1	-15%	16%	x	u	-22%[59 µM]
CC(=O)COc1ccc2c(c1C)O/C(=C\c1ccco1)C2=O	-28%	11%	x	-34%	28µM*
CCS(=O)(=O)Nc1cccc(-c2nc3cccnc3s2)c1	-5%	20%	x	3%	x
COc1ccc(/C=N/Nc2nncc3ccccc23)cc1	28µM*	27%	-6%	25µM*	u
C#CCOCCOCCOCCNc1nc(N2CCN(C(=O)[C@H](CC(N)=O)n3cc(C(N)[C@H](C)CC)nn3)CC2)nc(N2CCN(C(=O)[C@H](CC(N)=O)n3cc(C(N)[C@@H](C)CC)nn3)CC2)n1 (stereo partly specified)	22µM*	33%	-8%	x	x
COC(=O)CNC(=O)C12CC3(C)CC(C)(CC(C)(C3)C1)C2	15%	25%	x	-1%	-2%[59 µM]
COCCn1c(=O)c(-c2cccc(C#N)c2)nc2cnc(OCc3ccccc3)nc21	x	x	x	x	3%[0.501 µM]

Assay outcomes deposited in PubChem by National Center for Advancing Translational Sciences (NCATS).
